Source: PubChem BioAssay AID624173 (National Center for Advancing Translational Sciences (NCATS), 2012)
Among all 410,000 compounds or so, about 490 (0.12%) were called active. Roughly 1% stayed inconclusive and do not appear here. The sample holds actives, similar compounds and a random draw of the others, so the mix is not that of the screen. Unmarked numbers belong to inactive results. Calls come from the whole dose curve; as a rule, active = well fitted inhibition curve with a large enough effect; inconclusive = small, poorly fitted or top-dose-only effect; inactive = flat fitted curve, though single readings scatter.

Molecular target: pyruvate kinase (Trypanosoma brucei) (UniProt Q57TT1)
Assay: qHTS of Trypanosoma Brucei Inhibitors; note: nearly all actives have a fitted effect of over 50% in size
Details: TbPYK enzyme, Kinase-Glo Plus ATP luminescence, 45 min; series mostly up to 76.8 µM; activity, negative = inhibition: at the top concentration
Source text: Members of the Trypanosomatidae family of parasitic protozoans cause a spectrum of diseases throughout the tropical and subtropical world. Sleeping sickness, caused by two subspecies of Trypanosoma brucei, is endemic to areas of sub-Saharan Africa, while Chagas' disease, a manifestation of Trypanosoma cruzi infection, is prevalent throughout Central and South America. In addition, many species of Leishmania are responsible for a range of cutaneous and visceral diseases, causing ulcers, destructive lesions and kalaazar, a lethal infection of the viscera. These diseases cause severe public health and economic burdens on populations that are often already caught in a tragic cycle of poverty, poor nutrition and disease. Collectively, parasites of the trypanosomatid family infect 30 million people worldwide (~500 million live in endemic areas), and account for ~130K deaths annually. Existing treatments have developed little in the past 50 years, and suffer from toxicity, poor efficacy and resistance; the goal of this project is to develop lead drugs that will be suitable for entry into pre-clinical trials.
Glycolysis in axenically cultured T. cruzi, representing the intracellular pathogenic stage, is also essential for these parasites. {Engel, 1987} This project aims to discover and optimize selective inhibitors of the glycolytic enzyme pyruvate kinase (PYK) from Trypanosoma brucei, the parasite that causes sleeping sickness. […] Trypanosomatid PYKs show significant differences from their human counterparts including only 47-50% sequence identity and different allosteric and activation properties.{Callens, 1992} To this end, a qHTS was done against the MLSMR to discover inhibitors.
NIH Molecular Libraries Probe Production Network [MLPCN]
NIH Chemical Genomics Center [NCGC]
PI Name: Malcolm Walkinshaw, University of Edinburgh
2 uL of TbPYK/substrate buffer (columns 1-3, 5-48) are dispensed into Greiner white solid bottom 1536-well assay plates; column 4 receives only TEA buffer as 0x TbPYK controls. Compounds are then transferred via Kalypsys pin tool equipped with 1536-pin array (10 nL slotted pins, V&P Scientific, San Diego, CA). Following addition of compound, 2 uL of ADP (130 uM final concentration, all columns) is added to initiate the reaction. The plates are then incubated at room temperature for 45 minutes. Kinase-Glo Plus reagent is added (3 uL) and plates incubated for 10 minutes, before being transferred to a ViewLux high-throughput CCD imager (PerkinElmer) wherein single end-point measurements of luminescence are acquired using a clear filter. All reagents are diluted in an assay buffer consisting of 50 mM TEA (pH 7.2), 100 mM KCl, 10 mM MgCl2, 0.05% BSA and 0.01% Tween-20.
All screening operations will be performed on a fully integrated robotic system (Kalypsys, San Diego, CA) containing one RX-130 and two RX-90 anthropomorphic robotic arms (Staeubli, Duncan, SC). Library plates will be screened starting from the lowest and proceeding to the highest concentration. Vehicle-only plates, with DMSO being pin-transferred to columns 5-48, will be inserted uniformly at the beginning and the end of each library in order to monitor and record any shifts in the background, which can be affected by reagent dispensers or loss in enzyme activity over time. Screening data will be corrected, normalized, and concentration-effect relationships will be derived by using publicly-available curve fitting algorithms developed in-house (http://ncgc.nih.gov/pub/openhts).
% is set by controls: 0 for no effect and ±100 for the full control effect; potency is the fitted concentration of half-maximal effect.

| Structure (SMILES) | activity, negative = inhibition | Potency |
| --- | --- | --- |
| FC(F)(F)C1CCCN(c2nsc3ccccc23)C1 (configuration not stated) |  | 6.31 µM (active) |
| CC(=O)NC(=O)c1ccccc1O | -5.98% |  |
| COc1ccc(-n2c(-c3ccc(Cl)cc3)n[nH]c2=S)c(OC)c1 |  | 5.62 µM (active) |
| O=C(O)[C@@H](S)[C@H](S)C(=O)O | -28.4% |  |
| S=c1[nH]nc(-c2ccc(Cl)cc2)n1CC1CCCO1 (configuration not stated) |  | 10 µM (active) |
| CCn1c(C(C)C)n[nH]c1=S | -29.1% |  |
| O=c1c(-c2cccs2)nc2cnc(Oc3ccccc3)nc2n1-c1ccccc1 | 6.09% |  |
| Cc1ccc(C)c2c1cc(C)c1nnc(SCC(=O)Nc3cccc(C(=O)O)c3)n12 |  | 6.31 µM (active) |
| O=C(c1cnccn1)N1CCC2(CCN(Cc3cc(C(F)(F)F)cc(C(F)(F)F)c3)CC2)CC1 | 0% |  |
| Cc1cccc([C@H](C)c2cnc[nH]2)c1C | 0% |  |
| O=C(c1csnn1)N1CCC2(CC1)CN(c1ncccn1)C2 | 0.632% |  |
| Cc1cn([C@H]2CC(F)[C@@H](CO)O2)c(=O)[nH]c1=O (some centres not stated) | 5.23% |  |
| COc1ccc(Oc2ncc3nc(-c4ccc(F)cc4)c(=O)n(C)c3n2)cc1 | -8.28% |  |
| c1csc(CN2CCCC3(CCNCC3)C2)n1 | -3.6% |  |
| O=C(c1ccco1)N1CCC[C@@]2(CCN(Cc3nccs3)C2)C1 | -6.32% |  |
| CCNc1ncc2nc(CCc3ccccc3)c(=O)n(-c3ccc(OC)cc3)c2n1 | -7.09% |  |
| CCOc1ccc(NC(=O)CC2C(=O)N(c3cccc(OC)c3)C(=O)N2C2CCCCC2)cc1 (configuration not stated) | 3.35% |  |
| Cn1cccc1C(=O)N1CCC2(CC1)CN(c1cccc(-c3ccccc3)c1)C2 | -3.39% |  |
| CS(=O)(=O)N1CCC2(CC1)CN(c1ccncc1)C2 | 0.147% |  |
| CC1(C)O[C@@H]2C[C@@H]3[C@H]4C[C@@H](F)C5=CC(=O)C=C[C@]5(C)[C@@]4(F)[C@@H](O)C[C@]3(C)[C@]2(C(=O)CO)O1 | -3.24% |  |
| NNc1nnc(Cc2ccncc2)c2ccccc12 | 5.32% |  |
| O=C(c1cccc(F)c1)N1CCC2(CCCN(Cc3ccncc3)C2)CC1 | -5.59% |  |
| O=S(=O)(c1ccccc1)N1CCC2(CC1)CN(Cc1nccs1)C2 | -5.48% |  |
| COc1cccc(Cn2c(=O)c(-c3cc(F)cc(F)c3)nc3cnc(OC)nc32)c1 | -4.11% |  |
| c1ccc(Cc2c(-c3ccco3)nc3c4ccccc4ccn23)cc1 | -13.3% |  |
| CC[C@]1(C)CC(=O)NC1=O | 4.41% |  |

| Structure (SMILES) | activity, negative = inhibition | Potency |
| --- | --- | --- |
| CO[C@H]1C[C@@H](O[C@@H]2[C@@H](C)O[C@@H](O[C@@H]3/C(C)=C/CC4C[C@@H](C[C@]5(C=C[C@@H](C)[C@H](C6CCCCC6)O5)O4)OC(=O)[C@@H]4C=C(C)[C@@H](O)[C@H]5OC/C(=C\C=C\[C@@H]3C)[C@]54O)C[C@H]2OC)O[C@@H](C)[C@@H]1O | 19.1% |  |
| CC(=O)Oc1ccc2c3c1OC1C(OC(C)=O)C=CC4[C@@H](C2)N(C)CC[C@]314 (some centres not stated) | -3.56% [at 157 µM] |  |
| COCCn1c(=O)c(CCc2ccccc2)nc2cnc(N3CCNCC3)nc21 | -7.17% |  |
| COc1ccc(Cl)cc1NC(=O)CCn1c(=O)c2cccn2c2ccccc21 | -6.83% |  |
| O=C(Nc1cccc(F)c1)N1CC2(CCN(C(=O)c3cnccn3)CC2)C1 | -8.59% |  |
| c1ccc(CN2CC[C@@]3(CCCNC3)C2)cc1 | 1.4% |  |
| CS(=O)(=O)N1CCC2(CC1)CN(Cc1cc(C(F)(F)F)cc(C(F)(F)F)c1)C2 | 7.42% |  |
| C[C@]12CC[C@@H]3c4ccc(O)cc4C[C@@H](CCCCCCCCCS(=O)CCCC(F)(F)C(F)(F)F)C3[C@@H]1CC[C@@H]2O (some centres not stated) | -5.87% |  |
| Cc1ccc(NC(=O)Cn2sc3ccccc3c2=O)cc1 |  | 7.94 µM (active) |
| CC[N+]1(CCOC(=O)C(O)(c2ccccc2)c2ccccc2)CCCCC1 | 4.87% |  |
| Cc1ccnc(-n2sc3ccccc3c2=O)n1 |  | 20 µM (active) |
| COc1ccccc1OCCCn1c(-c2ccc(Cl)cc2)nc2ccccc2c1=O | -7.86% |  |
| CC(=O)CC(c1ccccc1)C1C(=O)Oc2ccccc2C1=O (configuration not stated) | -1.9% |  |
| COc1ccc(-c2cn(-c3ccc(C)cc3)c(=O)n2CC(=O)Nc2ccc(OC)c(OC)c2)cc1 | 8.82% |  |
| C=C1C(=CC=C2CCC[C@]3(C)[C@@H]([C@H](C)C=C[C@H](C)C(C)C)CC[C@@H]23)C[C@@H](O)C[C@@H]1O | -15.1% |  |
| CC(=O)OCC(=O)[C@@]1(O)CC[C@@H]2[C@H]3CCC4=CC(=O)C=C[C@]4(C)[C@]3(F)[C@@H](O)C[C@@]21C | 1.21% [at 33.2 µM] |  |
| CCC(C)[C@@H](N)C(=O)O (some centres not stated) | -1.56% |  |
| CCCN(CC)[C@@H](CC)C(=O)Nc1c(C)cccc1C | 1.91% |  |
| Cc1ccnc(SC2CC(=O)N(c3ccccc3)C2=O)n1 (configuration not stated) | -4.81% |  |
| O=C(c1csnn1)N1CCC[C@@]2(CCN(c3cccc(-c4ccccc4)c3)C2)C1 | 0.943% |  |
| CCOc1ccc(NS(=O)(=O)c2ccc(N)cc2)nn1 | -5.06% |  |
| Cn1cccc1C(=O)N1CCC[C@@]2(CCN(Cc3nccs3)C2)C1 | -6.25% |  |
| CC(C)NC(=O)N1CC[C@@]2(CCCN(C(=O)c3ccco3)C2)C1 | -8.63% |  |
| O=C(c1cc(C(F)(F)F)cc(C(F)(F)F)c1)N1CCC[C@@]2(CCN(c3ccccn3)C2)C1 | 4.4% |  |
| Cc1cc(-c2csc(N)n2)c(C)n1-c1ccccc1 | -11.5% |  |
| COCCn1c(=O)c(-c2cc(F)cc(F)c2)nc2cnc(N3CCNCC3)nc21 | -4.63% |  |
